Rows were chosen to be rich in hits. Some 5.9% of all compounds tested hit in one or more screens of this group.
KB-V1 cytotox: kills drug-selected multidrug resistant KB-V1 cells; KB-V1 MDR cells viability, CellTiter-Glo, 72 h; AID 1347076; Potency, µM (highest dose often 46.1 µM), hits mostly cytotoxic; 400,000 compounds, 3.4% hits; further: nearly all actives have a fitted effect of over 60% in size
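Cytotoxicity via CellTiter-Glo luminescence after 72 h compound exposure at 37 degrees C. Cells: drug-selected KB-V1 line, DMEM phenol-red free plus 10% FBS. Compounds tested at multiple concentrations; normalized data fitted to concentration-effect curves.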
TGFb inhibitor: TGF-b pathway inhibition. HepG2 CAGA-GFP TGF-b/SMAD3 reporter, GFP fluorescence, 18 h; TGF-beta stimulated, 500 pg/mL final. Potency, µM (highest dose often 46.1 µM), usual class: inhibitors. 410,000 compounds, 1.2% hits; further: nearly all actives have a fitted effect of over 65% in size
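Cell-based qHTS in HEPG2 carrying a CAGA-GFP Smad reporter; compounds added before 500 pg/mL final TGF-beta, 18 h incubation at 37 degrees C, GFP fluorescence quantified per cell by imaging cytometry.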
ATXN viability: reduces viability in counter-screen for ATXN expression inhibitors | S2 cells (HEK-293 line with an ATXN2-luciferase reporter) viability, CellTiter-Fluor protease fluorescence, 24 h | Potency, µM (top dose mostly 56.7 µM), usual class: cytotoxic | 400,000 compounds, 0.49% hits; further: nearly all actives have a fitted effect of over 40% in size
KB-3-1 cytotox: KB-3-1 parental cell cytotoxicity. KB-3-1 viability, CellTiter-Glo ATP luminescence, 72 h. Potency, µM (series often up to 46.1 µM), usual class: cytotoxic. 400,000 compounds, 1.4% hits. AID 1347075; further: nearly all actives have a fitted effect of over 60% in size
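Luminescent ATP read-out (CellTiter-Glo) measures survival of drug-naive KB-3-1 cells after 72 h compound exposure at 37 °C. Titration series was screened from lowest to highest concentration, with DMSO vehicle plates as background controls.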
HepG2 viability: HepG2 cytotoxicity, counter-screen for TGF-b inhibitors. HepG2 CAGA-GFP viability, ATP luminescence, 18 h. Potency, µM (series often up to 46.1 µM), actives largely listed as cytotoxic. 410,000 compounds, 0.76% hits
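HepG2 CAGA-GFP cells (1000/well, DMEM with 1% FBS) received compound, then TGF-beta at 500 pg/mL final, and were incubated 18 hours at 37 degrees C. Viability was read by CellTiter-Glo luminescence. Media-only wells were set as complete cell-killing and DMSO as no toxicity.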
ATXN2 expr inh: ATXN2 expression inhibition; HEK-293 ATXN2-luciferase reporter, luminescence, 24 h; 360,000 compounds, 0.72% hits; AID 1745845; Potency, µM (titrated, usually from 57 µM), actives largely listed as inhibitors; further: nearly all actives have a fitted effect of over 55% in size
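ATXN2-luciferase reporter cells (luciferase flanked by upstream and downstream ATXN2 gene portions) were treated 24 h at 37 °C with compounds at up to 57 uM. SteadyGlo luminescence gave expression; GF-AFC fluorescence gave viability.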
A number is an active result; - = inactive; ? = inconclusive; . = no result given. The call rests on the fitted dose curve; in most records, active means well fitted curve in the direction sought with a large enough effect; inconclusive means small, poorly fitted or top-dose-only effect, or another doubt; inactive means no such curve, though single readings can be large; an effect the other way counts as inactive or inconclusive.

SMILES	KB-V1 cytotox	TGFb inhibitor	ATXN viability	KB-3-1 cytotox	HepG2 viability	ATXN2 expr inh
CCCc1oc2ccc(NS(=O)(=O)c3ccc(OC)cc3)cc2c1C(=O)OCC	.	10µM	.	.	-	.
O=C(Nc1nnc(-c2ccncc2)s1)Oc1ccc2ccccc2c1	-	.	.	?	.	.
CCc1ccc(NC(=O)C2CCCN(S(=O)(=O)c3ccc(F)cc3)C2)cc1 (centres undefined)	-	?	?	-	-	-
Cc1cccc(C(c2sc3nc(-c4ccco4)nn3c2O)N2CCN(c3ccccc3F)CC2)c1 (centres undefined)	?	?	-	-	-	-
CCn1c(CSc2nc(C)cc(C)n2)nnc1SCC(=O)N1CCCc2ccccc21	20.6µM	-	-	-	-	-
Cc1nc(NC(=O)c2ccco2)sc1-c1csc(Nc2ccc(Cl)cc2Cl)n1	?	-	?	-	-	-
CCOC(=O)c1ccc(NC(=O)c2cc3c([nH]c2=O)CC(c2ccccc2)CC3=O)cc1 (centres undefined)	-	-	.	-	-	.
CCOc1ccc(CCNC(=O)c2cc3c(=O)n(CC)c4ccccc4c3s2)cc1OCC	?	?	-	-	-	-
Cc1ccccc1N=Nc1ccc(O)c2ncccc12	-	-	-	?	-	?
Cc1ccccc1NC(=O)c1cccc(N2C(=O)C3C4CCC(C4)C3C2=O)c1 (centres undefined)	23µM	-	-	-	-	-
CCCC(NC(=O)CCl)c1ccccc1 (centres undefined)	-	?	?	-	-	-
O=C(Nc1cccc(-c2nc3ncccc3o2)c1)c1ccc(-c2cccc(Cl)c2Cl)o1	6.5µM	-	?	-	-	?
Cc1cccc(NCc2ccccc2O)c1C	-	?	?	-	-	-
Cc1ccc(N2C(=O)c3cccc4c([N+](=O)[O-])ccc(c34)C2=O)c2cccnc12	?	-	-	0.0651µM	-	.
COc1ccc(-n2c(C)cc(/C=N/Nc3nnc(C)n3N)c2C)cc1	-	3.55µM	?	-	5.01µM	-
O=C(c1ccccc1F)N1CCCC(c2ccccc2)C1 (centres undefined)	23µM	-	-	-	-	-
CC(C)[C@H](N)C(=O)N[C@H]1CCC2C3CC=C4C[C@@H](O)CC[C@]4(C)C3CC[C@@]21C (some centres undefined)	-	?	?	-	20µM	.
CCOc1ccc(Br)cc1S(=O)(=O)Nc1ccc(C(=O)Nc2ccc(C)cc2)cc1	7.31µM	-	?	-	-	-
Cc1ccc(NC(=S)N=Nc2c(O)n(C)c3ccc(S(=O)(=O)N4CCOCC4)cc23)cc1	-	?	?	?	-	?
CCN(CC)C(=S)SCC(=O)c1ccccc1	-	-	-	-	-	-
Cc1noc(C)c1CSCC(=O)N(C)CC(=O)Nc1ccc(Cl)c(Cl)c1	5.8µM	-	-	-	-	-
O=C(Cc1csc2nc(-c3ccccc3)cn12)NCc1ccc(F)cc1	-	-	-	-	-	-
O=C1c2cc(F)ccc2-n2c1nc1ccccc1c2=O	5.17µM	?	-	6.51µM	1.12µM	?
CCSc1nsc(NC(=O)Nc2cccc(OC)c2)n1	?	22µM	-	?	-	-
CCCCC[C@@H]1[C@@H]2C(=C(OCC)C[C@@H]3C(=O)N(c4ccccc4)C(=O)[C@H]23)[C@H](c2ccccc2)N1S(=O)(=O)c1ccc(C)cc1	-	-	-	-	-	-
SMILES	KB-V1 cytotox	TGFb inhibitor	ATXN viability	KB-3-1 cytotox	HepG2 viability	ATXN2 expr inh
CCOC1=C2CN(S(=O)(=O)c3ccc(Cl)cc3)[C@H](c3ccccc3)C[C@@H]2N(S(=O)(=O)c2ccc(C)cc2)[C@H](c2ccccc2)C1	-	-	-	-	-	-
CC(C)(C)OC(=O)N(c1cccc2cccnc12)S(=O)(=O)c1ccccc1Br	.	4.5µM	.	.	-	.
c1ccc(Cc2nnc3n2CCN(Cc2cnc(-c4ccccc4)s2)CC3)cc1	.	.	-	.	.	.
O=C(Cn1cnc2c(oc3ccccc32)c1=O)N1CCCc2ccccc21	4.1µM	-	-	-	-	-
CCc1c(C)c(C#N)c2nc3ccccc3n2c1NC	-	-	-	-	-	-
COC(=O)C1=C(C)N(Cc2ccccc2)C(=NCCc2c[nH]c3ccccc23)N[C@H]1c1ccccc1	-	?	?	?	10µM	?
COc1cc(-c2c(-c3ccsc3)sc3ccccc23)cc(OC)c1OC	-	-	-	-	-	-
CCC(C)[C@H](NC(=O)NCc1ccc(Cl)cc1)C(=O)OC (some centres undefined)	21µM	-	-	-	-	-
NNC(=O)c1ccc(N2CCc3ccccc32)c([N+](=O)[O-])c1	-	-	?	-	-	-
CN1Cc2c(N3CCOCC3)nc3sc(C#N)c(N)c3c2CC1(C)C	-	-	-	-	-	-
C=C(CN(C)C)C(=O)c1cc(C)ccc1C	?	2.51µM	10.6µM	?	-	10.6µM
O=C(Nc1ccc2ccccc2c1)Nc1nnc(-c2ccccn2)s1	-	.	.	?	.	.
O=C(NCCc1ccc2c(c1)OCCO2)c1cc(F)cc(F)c1	12µM	-	-	?	-	-
Cc1cc(/C=N/n2cnnc2)c(C)n1-c1ccc2c(c1)OCO2	5.2µM	-	-	-	-	-
C=C(C)COc1ccc(-c2nc(N)ncc2Oc2ccccc2OC)c(O)c1	?	?	-	?	-	-
CCCCCC1CCC(C(=O)NNC(=S)NCC)CC1 (centres undefined)	14.6µM	-	-	?	-	-
CCN(CC)CCNC(=O)c1ccc(-c2nc(CN3CCc4ccccc43)c(C)o2)cc1	?	?	?	-	-	?
c1ccc(-c2cn(-c3ccccc3)c3ncnc(N4CCN(c5ccccc5)CC4)c23)cc1	.	-	.	.	-	.
CCCn1nc(C(=O)N2CC(=O)Nc3ccccc32)c2ccccc2c1=O	20.6µM	-	-	8.2µM	-	-
CCOc1cc(/C=C2/C(=O)ON=C2C)ccc1OCc1ccccc1F	?	?	?	-	16µM	?
Cc1noc(C)c1CSCC(=O)N(C)CC(=O)Nc1ccc(Cl)c(C(F)(F)F)c1	-	-	-	-	-	-
C/C(=N/Nc1ccc([N+](=O)[O-])cc1)c1ccc(C)cc1C	?	3.5µM	?	?	-	-
Cc1cccc(C)c1OCCn1c(CCNC(=O)C2CCCCC2)nc2ccccc21	.	13µM	.	.	-	.
COc1ccccc1CCNC(=O)C(=O)NCC(c1cccs1)S(=O)(=O)c1ccccc1 (centres undefined)	?	-	-	-	-	-
C[C@H]1COc2cc(N(C)CCO)ccc2S(=O)(=O)N1	?	.	-	-	.	-
Cc1ccnc(NC(=O)c2ccc(C(=O)c3ccccc3)cc2)c1	20.6µM	-	-	?	-	?

High-throughput results: PubChem, National Center for Advancing Translational Sciences (NCATS)
